Records with an inconclusive call do not appear. Calls of active or inactive are those of the source. Rule for the calls: active = hit-call score of the fitted dose curve at least 0.9, where 1 is the maximum; inconclusive = response in the unintended direction; inactive = score below 0.9.
Molecular target: human Adrenergic, Alpha 2A Receptor (Adra2A), ADRA2A (gene 150) (UniProt P08913)
Test: NVS_GPCR_hAdra2A: NovaScreen (NVS) G Protein-Coupled Receptor Assay for human Adrenergic, Alpha 2A Receptor (Adra2A) (AID 2283257)
In short: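 Displacement of a specific radioligand from HT29 membrane protein was counted by filter scintillation after 1 h. Compounds were screened in duplicate at 25 uM, and actives were retested in concentration series. Fitting was positive-direction against DMSO.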

Sequence of human Adrenergic, Alpha 2A Receptor (Adra2A), ADRA2A (gene 150) (P08913 whole entry, looked up): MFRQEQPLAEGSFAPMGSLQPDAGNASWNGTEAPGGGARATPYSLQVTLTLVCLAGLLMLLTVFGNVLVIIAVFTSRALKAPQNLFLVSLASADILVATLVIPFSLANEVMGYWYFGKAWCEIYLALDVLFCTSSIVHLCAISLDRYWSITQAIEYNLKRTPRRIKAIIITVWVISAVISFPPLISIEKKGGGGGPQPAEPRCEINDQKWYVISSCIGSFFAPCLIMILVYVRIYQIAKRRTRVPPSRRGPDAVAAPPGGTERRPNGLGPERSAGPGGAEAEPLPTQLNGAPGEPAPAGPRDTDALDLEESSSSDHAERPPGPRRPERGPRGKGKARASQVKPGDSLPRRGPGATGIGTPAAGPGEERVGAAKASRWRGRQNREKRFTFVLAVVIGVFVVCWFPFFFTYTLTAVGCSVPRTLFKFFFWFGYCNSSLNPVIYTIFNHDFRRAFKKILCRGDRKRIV

Compound	AC50	outcome
CCCOc1sc(C(=O)N2CCC(c3cc(CN)ccc3F)CC2)c(C)c1Br	4.12 µM (active)	–
NC(=O)N(O)[C@@H]1C=C[C@H](Oc2cccc(Oc3ccc(F)cc3)c2)C1	6.62 µM (active)	–
CCCCCCC(=O)O	–	inactive
CCCCCCCCCCCCc1ccccc1S(=O)(=O)O	–	inactive
CCN(CC)CCNc1ccc(CNC=O)c2sc3ccc(OC)cc3c(=O)c12	–	inactive

Molecular target: human Adrenergic, Beta 1 Receptor (Adrb1), ADRB1 (gene 153) (UniProt P08588)
Sequence (P08588 whole entry, looked up): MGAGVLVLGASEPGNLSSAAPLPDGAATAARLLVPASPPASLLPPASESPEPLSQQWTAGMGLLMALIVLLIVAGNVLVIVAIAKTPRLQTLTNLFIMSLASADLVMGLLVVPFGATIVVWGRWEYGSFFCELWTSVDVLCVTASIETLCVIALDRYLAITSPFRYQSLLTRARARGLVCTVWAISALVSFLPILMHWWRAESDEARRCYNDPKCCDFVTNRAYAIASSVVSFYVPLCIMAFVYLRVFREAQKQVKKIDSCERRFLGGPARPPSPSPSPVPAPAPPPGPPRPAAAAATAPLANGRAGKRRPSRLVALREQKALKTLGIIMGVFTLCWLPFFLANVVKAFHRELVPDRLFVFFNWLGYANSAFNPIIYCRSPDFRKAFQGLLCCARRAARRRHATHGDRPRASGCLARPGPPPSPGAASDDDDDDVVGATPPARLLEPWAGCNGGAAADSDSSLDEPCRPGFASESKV
Test: NVS_GPCR_hAdrb1: NovaScreen (NVS) G Protein-Coupled Receptor Assay for human Adrenergic, Beta 1 Receptor (Adrb1) (AID 2283258)
Description: (§1) NVS_GPCR_hAdrb1 is a biochemical, single-readout assay that uses extracted gene-proteins from Human neuroepithelioma cells in a cell-free assay. Measurements were taken 2 hours after chemical dosing in a 96-well plate.NVS_GPCR_hAdrb1 is one of one assay component(s) measured or calculated from the NVS_GPCR_hAdrb1 assay. It is designed to make measurements of radioligand binding, a form of binding reporter, as detected with scintillation counting signals by Filter-based radiodetection technology.Data from the assay component NVS_GPCR_hAdrb1 was analyzed into 1 assay endpoint. This assay endpoint, NVS_GPCR_hAdrb1, was analyzed in the positive analysis fitting direction relative to DMSO as the negative control and baseline of activity. Using a type of binding reporter, loss-of-signal activity can be used to understand changes in the binding as they relate to the gene ADRB1. Furthermore, this assay endpoint can be referred to as a primary readout, because the performed assay has only produced 1 assay endpoint. To generalize the intended target to other relatable targets, this assay endpoint is annotated to the gpcr intended target family, where the subfamily is rhodopsin-like receptor.
(§2) Binding assays used specific radioligands (tritiated, iodinated) with non-radioactive competitive displacement ligands in agonist or antagonist protocols (as indicated) and various reference compounds and inhibitors to titrate specific binding to receptors and transporters. Most enzyme assays (CYPs, kinases, phosphatases, proteases, HDACs) used recombinant protein and specific substrates (fluorescence mostly, some colorimetric and radioactive) and inhibitors, followed by a biochemical separation of substrate and product. All assays for the biochemical HTS were initially run in duplicate at a single concentration (10 uM for CYP450 assays and 25 uM for all others). […] Each assay was run with positive and negative controls, and concurrent controls on every plate. The follow-up (secondary) screen tested active chemical-pairs in concentration series, as well as a few additional assays not tested in the primary screen, some selected negative inactives, and several cases re-run in the concentration series for confirmatory purposes.

Compound	AC50	outcome
CCCOc1sc(C(=O)N2CCC(c3cc(CN)ccc3F)CC2)c(C)c1Br	15.2 µM (active)	–
NC(=O)N(O)[C@@H]1C=C[C@H](Oc2cccc(Oc3ccc(F)cc3)c2)C1	–	inactive
NC(=O)N1C(=O)C(C(=O)c2cc(Cl)cs2)c2cc(F)c(Cl)cc21 (stereo unspecified)	–	inactive
CCCCCCCCCCCCc1ccccc1S(=O)(=O)O	6.83 µM (active)	–
CN1CCN(c2ccccc2/C=C2\SCCN(c3ccc(Cl)c(Cl)c3)C2=O)CC1	3.51 µM (active)	–
CCCCCCCCCCCCCCCS(=O)(=O)Oc1ccccc1	–	inactive

Molecular target: human Adrenergic, Alpha 2c Receptor (Adra2C), ADRA2C (gene 152) (UniProt P18825)
Sequence (P18825 whole entry, looked up): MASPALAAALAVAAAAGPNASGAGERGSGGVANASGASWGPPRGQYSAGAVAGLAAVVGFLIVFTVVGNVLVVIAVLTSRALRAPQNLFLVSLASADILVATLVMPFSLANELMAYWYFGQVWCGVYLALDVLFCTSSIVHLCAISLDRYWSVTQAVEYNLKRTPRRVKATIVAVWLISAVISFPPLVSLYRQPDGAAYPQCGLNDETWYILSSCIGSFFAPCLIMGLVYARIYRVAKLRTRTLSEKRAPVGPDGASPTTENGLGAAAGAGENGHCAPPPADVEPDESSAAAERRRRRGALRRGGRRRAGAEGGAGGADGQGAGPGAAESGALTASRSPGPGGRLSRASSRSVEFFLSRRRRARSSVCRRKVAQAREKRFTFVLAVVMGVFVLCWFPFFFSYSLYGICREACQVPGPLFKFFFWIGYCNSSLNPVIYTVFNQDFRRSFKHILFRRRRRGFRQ
Test: NVS_GPCR_hAdra2C: NovaScreen (NVS) G Protein-Coupled Receptor Assay for human Adrenergic, Alpha 2c Receptor (Adra2C) (AID 2283259)
In short: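 Screened first in duplicate at 25 uM, with actives then run as concentration series. Membranes from Sf9 cells were exposed for 1 h, and displacement of radioligand was counted after filtration, using DMSO as baseline.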

Compound	AC50	outcome
CCCOc1sc(C(=O)N2CCC(c3cc(CN)ccc3F)CC2)c(C)c1Br	8.34 µM (active)	–
NC(=O)N1C(=O)C(C(=O)c2cc(Cl)cs2)c2cc(F)c(Cl)cc21 (stereo unspecified)	25 µM (active)	–
CCCCCCCCCCCCc1ccccc1S(=O)(=O)O	7.16 µM (active)	–
CC[C@H](c1ccc(O)cc1)[C@@H](CC)c1ccc(O)cc1	–	inactive
CCN(CC)CCNc1ccc(CNC=O)c2sc3ccc(OC)cc3c(=O)c12	14.6 µM (active)	–
CCC(=C(c1ccc(O)cc1)c1ccc(OCCN(C)C)cc1)c1ccccc1	4.42 µM (active)	–
Cc1oc(-c2ccccc2)nc1CCOc1ccc(C[C@H](Nc2ccccc2C(=O)c2ccccc2)C(=O)O)cc1	13.6 µM (active)	–

Molecular target: Beta-2 adrenergic receptor (Homo sapiens) (UniProt P07550)
Sequence (P07550 whole entry, looked up): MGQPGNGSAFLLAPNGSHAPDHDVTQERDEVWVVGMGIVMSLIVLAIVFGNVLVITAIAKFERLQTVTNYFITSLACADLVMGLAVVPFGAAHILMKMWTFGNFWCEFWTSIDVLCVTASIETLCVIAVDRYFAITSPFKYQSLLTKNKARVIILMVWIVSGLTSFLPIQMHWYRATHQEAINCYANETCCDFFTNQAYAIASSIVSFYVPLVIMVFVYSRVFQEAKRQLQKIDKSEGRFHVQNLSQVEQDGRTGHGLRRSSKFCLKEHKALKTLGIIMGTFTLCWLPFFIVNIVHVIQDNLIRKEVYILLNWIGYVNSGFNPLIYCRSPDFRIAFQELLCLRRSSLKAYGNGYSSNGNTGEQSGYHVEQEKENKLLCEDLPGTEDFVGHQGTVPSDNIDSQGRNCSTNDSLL
Test: NVS_GPCR_hAdrb2: NovaScreen (NVS) G Protein-Coupled Receptor Assay for human Adrenergic, Beta 2 Receptor (Adrb2) (AID 2283261)
In short: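 Compounds screened in duplicate at 25 uM, then actives in concentration series. Human beta-2 receptor from CHO material, cell-free; radioligand displacement after 1 h measured by filtration and scintillation against DMSO baseline.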

Compound	AC50	outcome
CCCOc1sc(C(=O)N2CCC(c3cc(CN)ccc3F)CC2)c(C)c1Br	7.53 µM (active)	–
NC(=O)N(O)[C@@H]1C=C[C@H](Oc2cccc(Oc3ccc(F)cc3)c2)C1	–	inactive
CCCCCCCCCCCCc1ccccc1S(=O)(=O)O	21.7 µM (active)	–
CCN(CC)CCNc1ccc(CNC=O)c2sc3ccc(OC)cc3c(=O)c12	28.3 µM (active)	–
CN1CCN(c2ccccc2/C=C2\SCCN(c3ccc(Cl)c(Cl)c3)C2=O)CC1	0.199 µM (active)	–

Molecular target: human Adrenergic, Beta 3 Receptor (Adrb3), ADRB3 (gene 155) (UniProt P13945)
Sequence (P13945 whole entry, looked up): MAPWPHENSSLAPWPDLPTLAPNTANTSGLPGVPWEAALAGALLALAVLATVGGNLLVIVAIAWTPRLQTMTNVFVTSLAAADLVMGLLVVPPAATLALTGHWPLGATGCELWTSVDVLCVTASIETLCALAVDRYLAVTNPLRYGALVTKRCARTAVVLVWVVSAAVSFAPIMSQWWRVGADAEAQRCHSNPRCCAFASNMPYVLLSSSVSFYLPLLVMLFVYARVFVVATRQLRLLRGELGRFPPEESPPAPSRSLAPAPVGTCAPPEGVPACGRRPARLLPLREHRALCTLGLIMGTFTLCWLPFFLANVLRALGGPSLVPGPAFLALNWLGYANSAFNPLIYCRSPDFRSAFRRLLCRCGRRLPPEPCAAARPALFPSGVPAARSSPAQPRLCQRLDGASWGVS
Test: NVS_GPCR_hAdrb3: NovaScreen (NVS) G Protein-Coupled Receptor Assay for human Adrenergic, Beta 3 Receptor (Adrb3) (AID 2283262)
In short: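 A cell-free filter binding assay read by scintillation counting, with displacement of a specific radioligand measured after 1 hour. The receptor source was SK-N-MC extracts (cells pretreated with isoproterenol and 8-bromo-cAMP). Compounds were first tested at 25 uM in duplicate and then in concentration series.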

Compound	AC50	outcome
CC(=O)NC1(c2cccc(F)c2)CCN(CC[C@@]2(c3ccc(Cl)c(Cl)c3)CN(c3ccccc3)C(=O)CO2)CC1	34.2 µM (active)	–
CCCOc1sc(C(=O)N2CCC(c3cc(CN)ccc3F)CC2)c(C)c1Br	33.5 µM (active)	–
NC(=O)N(O)[C@@H]1C=C[C@H](Oc2cccc(Oc3ccc(F)cc3)c2)C1	–	inactive
CC(=O)CC(C)(C)O	–	inactive
CC[C@H](c1ccc(O)cc1)[C@@H](CC)c1ccc(O)cc1	–	inactive

Molecular target: human Dopamine Receptor D4.4 (DRD4.4), DRD4 (gene 1815) (UniProt P21917)
Sequence (P21917 whole entry, looked up): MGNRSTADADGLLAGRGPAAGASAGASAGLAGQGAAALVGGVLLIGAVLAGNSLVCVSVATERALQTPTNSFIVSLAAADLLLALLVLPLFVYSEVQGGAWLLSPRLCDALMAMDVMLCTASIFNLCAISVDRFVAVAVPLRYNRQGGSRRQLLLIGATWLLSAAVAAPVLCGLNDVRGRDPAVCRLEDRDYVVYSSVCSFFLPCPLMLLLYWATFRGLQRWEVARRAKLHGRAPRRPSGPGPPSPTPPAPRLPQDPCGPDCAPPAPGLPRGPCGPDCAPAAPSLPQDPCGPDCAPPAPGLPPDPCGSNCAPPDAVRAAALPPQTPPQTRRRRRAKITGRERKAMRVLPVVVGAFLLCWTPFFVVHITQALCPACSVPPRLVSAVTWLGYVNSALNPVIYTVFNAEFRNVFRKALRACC
Test: NVS_GPCR_hDRD4.4: NovaScreen (NVS) G Protein-Coupled Receptor Assay for human Dopamine Receptor D4.4 (DRD4.4) (AID 2283264)
In short: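 Filter-binding assay with a tritiated or iodinated ligand, cell-free receptor prepared from CHO, 1 hour. Loss of bound radioactivity versus DMSO; single 25 uM duplicate screen, then concentration-response for actives.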

Compound	AC50	outcome
CC(=O)NC1(c2cccc(F)c2)CCN(CC[C@@]2(c3ccc(Cl)c(Cl)c3)CN(c3ccccc3)C(=O)CO2)CC1	13.2 µM (active)	–
CCCOc1sc(C(=O)N2CCC(c3cc(CN)ccc3F)CC2)c(C)c1Br	16.9 µM (active)	–
c1ccc2cc3c(ccc4ccccc43)cc2c1	35.5 µM (active)	–
CC1=C(/C=C/C(C)=C/C=C/C(C)=C/C(=O)O)C(C)(C)CCC1	1.8 µM (active)	–
CCCCCCCCCCCCc1ccccc1S(=O)(=O)O	9.01 µM (active)	–
CCC(=C(c1ccc(O)cc1)c1ccc(OCCN(C)C)cc1)c1ccccc1	–	inactive
Cc1oc(-c2ccccc2)nc1CCOc1ccc(C[C@H](Nc2ccccc2C(=O)c2ccccc2)C(=O)O)cc1	–	inactive

Molecular target: human Dopamine Receptor D2 (DRD2), DRD2 (gene 1813) (UniProt P14416)
Sequence (P14416 whole entry, looked up): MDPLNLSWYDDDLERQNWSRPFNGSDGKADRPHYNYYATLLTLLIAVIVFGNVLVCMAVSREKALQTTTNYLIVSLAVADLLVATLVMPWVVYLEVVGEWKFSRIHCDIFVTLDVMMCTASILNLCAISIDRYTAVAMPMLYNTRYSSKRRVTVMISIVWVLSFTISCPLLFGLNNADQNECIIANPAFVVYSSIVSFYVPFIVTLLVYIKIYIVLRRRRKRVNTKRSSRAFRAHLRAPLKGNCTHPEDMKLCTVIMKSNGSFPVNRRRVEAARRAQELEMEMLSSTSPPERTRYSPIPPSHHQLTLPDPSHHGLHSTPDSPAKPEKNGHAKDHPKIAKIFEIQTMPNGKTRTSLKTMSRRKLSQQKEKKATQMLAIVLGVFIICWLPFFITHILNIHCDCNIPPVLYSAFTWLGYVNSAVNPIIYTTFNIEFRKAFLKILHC
Test: NVS_GPCR_hDRD2s: NovaScreen (NVS) G Protein-Coupled Receptor Assay for human Dopamine Receptor D2 (DRD2) (AID 2283266)
Description: as §1, with “NVS_GPCR_hDRD2s” for “NVS_GPCR_hAdrb1”, “CHO” for “Human neuroepithelioma cells”, “1.5” for “2”, “plate.NVS_GPCR_hDRD2s” for “plate.NVS_GPCR_hAdrb1”, “NVS_GPCR_hDRD2s,” for “NVS_GPCR_hAdrb1,”, “DRD2.” for “ADRB1.”
as §2

Compound	AC50	outcome
CC(=O)NC1(c2cccc(F)c2)CCN(CC[C@@]2(c3ccc(Cl)c(Cl)c3)CN(c3ccccc3)C(=O)CO2)CC1	11 µM (active)	–
CCCOc1sc(C(=O)N2CCC(c3cc(CN)ccc3F)CC2)c(C)c1Br	9.42 µM (active)	–
NC(=O)N(O)[C@@H]1C=C[C@H](Oc2cccc(Oc3ccc(F)cc3)c2)C1	–	inactive
COc1ccc([N+](=O)[O-])cc1N	7.93 µM (active)	–
CCCCCCCCCCCCc1ccccc1S(=O)(=O)O	18.5 µM (active)	–
CC[C@H](c1ccc(O)cc1)[C@@H](CC)c1ccc(O)cc1	6.99 µM (active)	–
CCN(CC)CCNc1ccc(CNC=O)c2sc3ccc(OC)cc3c(=O)c12	18.8 µM (active)	–
CCC(=C(c1ccc(O)cc1)c1ccc(OCCN(C)C)cc1)c1ccccc1	0.647 µM (active)	–

Molecular target: human Histamine 1 Receptor (H1), HRH1 (gene 3269) (UniProt P35367)
Sequence (P35367 whole entry, looked up): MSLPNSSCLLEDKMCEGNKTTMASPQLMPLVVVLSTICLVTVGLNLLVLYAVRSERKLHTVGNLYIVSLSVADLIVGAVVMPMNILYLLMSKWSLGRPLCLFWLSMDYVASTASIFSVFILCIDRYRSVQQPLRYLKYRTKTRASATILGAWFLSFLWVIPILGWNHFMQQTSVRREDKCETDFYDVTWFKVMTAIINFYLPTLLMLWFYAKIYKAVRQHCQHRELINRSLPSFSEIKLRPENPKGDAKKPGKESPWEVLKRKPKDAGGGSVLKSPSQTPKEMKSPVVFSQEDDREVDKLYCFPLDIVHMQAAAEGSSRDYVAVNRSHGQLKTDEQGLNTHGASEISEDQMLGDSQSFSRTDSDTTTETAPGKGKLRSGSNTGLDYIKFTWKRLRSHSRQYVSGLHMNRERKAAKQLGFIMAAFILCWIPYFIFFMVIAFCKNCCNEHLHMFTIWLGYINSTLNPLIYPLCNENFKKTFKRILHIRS
Test: NVS_GPCR_hH1: NovaScreen (NVS) G Protein-Coupled Receptor Assay for human Histamine 1 Receptor (H1) (AID 2283268)
In short: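 Filter-based scintillation detection of radioligand binding to human H1, 1 h incubation; chemicals screened in duplicate at 25 uM, then concentration-response; signal loss relative to DMSO taken as activity.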

Compound	AC50
CCCOc1sc(C(=O)N2CCC(c3cc(CN)ccc3F)CC2)c(C)c1Br	18.2 µM (active)
CCCCCCCCCCCCc1ccccc1S(=O)(=O)O	25.2 µM (active)
CCN(CC)CCNc1ccc(CNC=O)c2sc3ccc(OC)cc3c(=O)c12	7.5 µM (active)
Cc1oc(-c2ccccc2)nc1CCOc1ccc(C[C@H](Nc2ccccc2C(=O)c2ccccc2)C(=O)O)cc1	35.5 µM (active)

Molecular target: D(1A) dopamine receptor (Homo sapiens) (UniProt P21728)
Sequence (P21728 whole entry, looked up): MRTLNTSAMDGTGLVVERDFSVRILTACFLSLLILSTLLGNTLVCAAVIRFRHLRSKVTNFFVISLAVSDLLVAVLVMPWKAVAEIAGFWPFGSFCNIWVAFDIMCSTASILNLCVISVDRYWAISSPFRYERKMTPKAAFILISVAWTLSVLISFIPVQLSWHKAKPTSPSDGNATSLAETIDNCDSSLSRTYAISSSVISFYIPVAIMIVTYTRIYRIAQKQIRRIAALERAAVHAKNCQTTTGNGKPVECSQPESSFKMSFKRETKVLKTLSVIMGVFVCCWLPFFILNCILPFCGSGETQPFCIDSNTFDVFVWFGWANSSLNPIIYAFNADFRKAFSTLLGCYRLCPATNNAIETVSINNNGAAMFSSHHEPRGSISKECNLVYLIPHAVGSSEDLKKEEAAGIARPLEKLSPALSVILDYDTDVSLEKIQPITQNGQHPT
Test: NVS_GPCR_hDRD1: NovaScreen (NVS) G Protein-Coupled Receptor Assay for human Dopamine Receptor D1 (DRD1) (AID 2283269)
In short: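 Radioligand displacement binding on membranes/protein extracted from HEK293 expressing human D1, cell-free; read 1 h after dosing by filter-based scintillation counting. Primary screen in duplicate at 25 uM, actives followed up in concentration series; signal loss versus DMSO baseline.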

Compound	AC50	outcome
CC(=O)NC1(c2cccc(F)c2)CCN(CC[C@@]2(c3ccc(Cl)c(Cl)c3)CN(c3ccccc3)C(=O)CO2)CC1	14.8 µM (active)	–
CCCOc1sc(C(=O)N2CCC(c3cc(CN)ccc3F)CC2)c(C)c1Br	3.56 µM (active)	–
NC(=O)N(O)[C@@H]1C=C[C@H](Oc2cccc(Oc3ccc(F)cc3)c2)C1	25 µM (active)	–
CCCCCCCCCCCCCC[N+](C)(C)C	4.57 µM (active)	–
NC(=O)N1C(=O)C(C(=O)c2cc(Cl)cs2)c2cc(F)c(Cl)cc21 (stereo unspecified)	–	inactive
CCCCCCCCCCCCc1ccccc1S(=O)(=O)O	6.99 µM (active)	–
CCN(CC)CCNc1ccc(CNC=O)c2sc3ccc(OC)cc3c(=O)c12	7.31 µM (active)	–
CCC(=C(c1ccc(O)cc1)c1ccc(OCCN(C)C)cc1)c1ccccc1	1.71 µM (active)	–
Cc1oc(-c2ccccc2)nc1CCOc1ccc(C[C@H](Nc2ccccc2C(=O)c2ccccc2)C(=O)O)cc1	12.1 µM (active)	–

Reference: PubChem BioAssay (EPA / NIEHS)
